# From PubChem
# Tb PYK inh = blocks Trypanosoma brucei pyruvate kinase | Q57TT1 | TbPYK enzyme, Kinase-Glo Plus ATP luminescence, 45 min | Potency, µM (titrated, usually from 76.8 µM), for inactives: at the top dose activity, negative = inhibition, actives largely listed as inhibitors | 0.12% of 410,000 active; also: nearly all actives have a fitted effect of over 50% in size
#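 In this concentration-response screen, enzyme-free wells defined baseline while DMSO plates tracked drift. Each reaction combined TbPYK, substrate, compound and 130 uM ADP for 45 min at room temperature. Kinase-Glo Plus luminescence gave the signal.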
# FBPA Giardia inh = inhibitors of Giardia lamblia fructose-1,6-bisphosphate aldolase. A8B2U2. purified Giardia FBPA. Potency, µM (highest dose often 59.6 µM), inactives show top-dose activity, negative = inhibition, actives largely listed as inhibitors. 0.71% of 290,000 active. AID 2451; also: nearly all actives have a fitted effect of over 55% in size
# Target sequence (A8B2U2 whole entry, looked up): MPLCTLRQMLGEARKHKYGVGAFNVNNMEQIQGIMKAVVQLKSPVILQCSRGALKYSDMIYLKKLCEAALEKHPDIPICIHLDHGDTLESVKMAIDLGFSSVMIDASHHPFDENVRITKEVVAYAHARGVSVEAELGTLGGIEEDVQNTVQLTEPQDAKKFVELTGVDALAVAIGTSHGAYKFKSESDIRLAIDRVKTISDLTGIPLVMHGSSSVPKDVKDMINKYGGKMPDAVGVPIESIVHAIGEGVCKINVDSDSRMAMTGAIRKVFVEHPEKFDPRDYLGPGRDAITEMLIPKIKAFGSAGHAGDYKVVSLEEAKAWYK
#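 40 nM FBPA preincubated 10 min at RT with compound (up to 57.5 uM final), then substrate plus GAPDH/TPI/NAD/arsenate coupling and diaphorase/resazurin added. Fluorescence read after 20 min at RT, 525/598 nm.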
# Sm TGR block = blocks Schistosoma mansoni thioredoxin glutathione reductase | purified TGR, DTNB reduction, TNB absorbance 405 nm | Potency, µM (doses to about 114 µM), without a hit: at the top dose activity change, negative = inhibition, most hits filed as inhibitors | 3% of 360,000 active | AID 485364; also: nearly all actives have a fitted effect of over 60% in size
#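 First, TGR (20 nM dispensed) and NADPH were mixed with compound. Second, a 15 min room-temperature incubation followed. Third, further NADPH and then DTNB were added to start the reaction. Finally, TNB absorbance was monitored kinetically.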
# LmPK inhibitor = blocks Leishmania mexicana pyruvate kinase activity | purified LmPK, Kinase-Glo ATP luminescence, 1 h | Potency, µM (titrated, usually from 57.5 µM), without a hit: top-dose activity change, negative = inhibition, usual class: inhibitors | 0.37% of 290,000 active | AID 1721
#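 0.1 nM LmPK, 0.5 mM PEP, 0.1 mM ADP; 50 mM imidazole pH 7.2, 7 mM MgCl2, 50 mM KCl; 1 h RT. Kinase-Glo luminescence readout, normalized to no-enzyme (full inhibition) and uninhibited wells.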
# RE007 growth inh = less growth of the S. pombe RE007 Vpr strain. S. pombe RE007 Vpr strain, BacTiter-Glo ATP luminescence, 24 h. Potency, µM (doses to about 92.2 µM), for inactives: at the highest dose activity change, negative = less growth, hits mostly inhibitors. 0.21% of 360,000 active; active = well fitted falling curve with a large enough effect; inconclusive = small, poorly fitted or top-dose-only effect; inactive = no such curve, though single readings can be large or run the other way; also: nearly all actives have a fitted effect of over 50% in size
#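 Fission yeast RE007 carrying one integrated HIV-1 vpr copy, seeded at OD 0.01 in PMG+AL medium with 23 nL pinned compound. Grown 24 h at 30 degrees; viability read by BacTiter-Glo luminescence after 5 min.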
# * marks the source's active call; other numbers are inactive results; ? = inconclusive; nt = no result given; ! = not confirmed by another sample; [ ] = remark or other dose. The list is not random: actives were taken first. Their share in the collection is about 3.3%. Unless noted, calls follow the shape of the dose curve; as a rule, active = well fitted curve in the direction sought with a large enough effect; inconclusive = small, poorly fitted or top-dose-only effect, or another doubt; inactive = no such curve, though single readings can be large; an effect the other way counts as inactive or inconclusive. % is scaled to controls: 0 for no effect and ±100 for the full control effect; potency is read from the fitted curve at half-maximal effect.
SMILES,Tb PYK inh,FBPA Giardia inh,Sm TGR block,LmPK inhibitor,RE007 growth inh
COc1cc(/C=C/C(=O)C2C(=O)C=C(C)OC2=O)cc(OC)c1O (stereo unspecified),-29%,?,-33%,-13%,-17%
CC(/C=N/n1cnnc1)=C\c1ccco1,0%,-22%,35µM*,-6%,-1%
O=C(CSc1nc2[nH]ncc2c(=O)n1-c1ccccc1Br)NCc1ccco1,-13%,20%,22µM*,1%,8%
O=C1OC(Nc2ccc(F)c([N+](=O)[O-])c2)c2ccccc21 (stereo unspecified),0%,0%,-1%,1%,-2%
CC(C)(C)c1ccc(Oc2ccc(NC(=O)CCCC(=O)O)cn2)cc1,-13%,22%,6%,1%,-9%
CN(Cc1ccccc1)C(=O)COC(=O)/C=C/c1ccco1,0%,0%,3.5µM*,2%[11.5 µM],12%
Fc1ccccc1-c1cc2ncccc2cn1,-10%,nt,32µM*,nt,-7%
C/C=C/C=C/C(=O)N1CC2(CC(c3cccc(NC(=O)/C=C/C)c3)=NO2)C[C@@H]1C(N)=O (stereo partly specified),-26%,-5%,?,0%,9%
CCOc1ccc(/C=C2\CCC(C3CCCC3)C2=O)cc1 (stereo unspecified),-9%,1%,8%,-10%,-2%
O=C(Nc1cc(F)ccc1F)c1cc2nc(-c3ccco3)cc(C(F)(F)Cl)n2n1,0%,nt,22µM*,nt,nt
CCc1nnc(NC(=O)c2nc(SCc3ccccc3F)ncc2Cl)s1,0%,nt,-2%,nt,nt
CN(C)CCN(Cc1ccco1)S(=O)(=O)c1csc(C(N)=O)c1,0%,13%,0%,6%,2%
CCOC(=O)C1CCCN(Cc2cc(OC)c(O)c(OC)c2)C1 (stereo unspecified),-14%,-25%,16µM*,-5%,11%
COc1ccc(C(=S)N2CCN(C)CC2)cc1,-26%,3%,-12%,-3%,12%
O=C(Oc1ccc(/C=N/NC(=O)c2ccccn2)cc1)c1ccc(Br)cc1,-4%,nt,nt,nt,3%
Cc1ccc(CN(Cc2cccnc2)C(=O)CN2C(=O)COc3ccccc32)o1,?,-4%,10µM*,5%,-5%
Cc1cc(C(=O)CN2CCCCC2)c(C)n1-c1ccc(F)cc1,-2%,1%,-3%,-1%,1%
Cc1ccc2c(c1C)NC(C(=O)O)C1CC=CC21 (stereo unspecified),?,-26%,2.5µM*,-7%,0%
O=C(NC(=S)Nc1cccc(Cl)c1N1CCCCC1)c1ccco1,-4%,-9%,10%,0%,21%
Cc1cc(C)cc(CN2CCC(Oc3ccc(C(=O)N4CCCC4)cc3)CC2)c1,4%,14%,5%,-5%,-2%
Cn1c(=O)c2cc(S(=O)(=O)NC(Cc3ccccc3)C(=O)NCc3ccco3)ccc2n(C)c1=O (stereo unspecified),-6%,8%,40µM*,6%,-1%
C#CC[N+](C)(C)CC#Cc1ccc(Cl)cc1,-14%,4%,40µM*,-2%,3%
CCOc1ccc(N(CC(=O)Nc2ccc(OC)cc2)S(C)(=O)=O)cc1,0%,4%,10%,-3%,14%
CC1(C)CC(=O)C=C(OC(=O)c2ccc(Cl)cc2)C1,9%,0%,14µM*,-1%,-4%
COCc1c(C(=O)N/N=C\c2ccccn2)nnn1-c1nonc1N,-1%,11%,-1%,-1%,-7%
SMILES,Tb PYK inh,FBPA Giardia inh,Sm TGR block,LmPK inhibitor,RE007 growth inh
Cc1ccc(NNC(=O)c2ccno2)cc1C,0%,-12%,50µM*,2%,67%
COc1ccccc1-c1nnc(NC(=O)CCS(=O)(=O)c2ccccc2)o1,1%,nt,40µM*,1%,-17%
CCOC(=O)C(=O)Nc1ccccc1C(N)=O,-3%,0%,-21%,4%,-2%
CCCOc1ccccc1/C=N/NC(=O)C1CC1,-2%,nt,-35%,-1%,5%
O=C(/C=C\c1ccco1)c1ccc(NC(=O)c2ccco2)cc1,-17%,-6%,4µM*,-4%,-20%
CCOC(=O)Cn1ccc(NC(=O)COc2ccc(F)cc2F)n1,11%,nt,-12%,0%,5%
COc1cc(CN2CCC(C(=O)N3CCCC(C)C3)CC2)cc(OC)c1O (stereo unspecified),-1%,?,10µM*,-4%,-16%
c1coc(Cn2nnnc2CN2CCN(C3CCCC3)CC2)c1,-1%,-22%,32µM*,0%,-20%
COc1cc2c(cc1OC)C1O[C@](CCCCN3C(=O)c4ccccc4C3=O)(C2)OC2=C1C(=O)CC(C)(C)C2,nt,?,4.5µM*,-8%[11.5 µM],nt
N#Cc1ccc(C[C@@H](NS(=O)(=O)c2ccc(C(=O)O)cc2)C(=O)O)cc1,nt,0%,-4%,nt,nt
COc1ccc2c(c1)CC/C(=C\c1ccc(C)o1)C2=O,-12%,-28%,22µM*,-6%,17%
CCC(=O)Nc1cccc(C2=NOC3(C2)C[C@@H](C(N)=O)N(C(=O)CC(c2ccccc2)c2ccccc2)C3)c1 (stereo partly specified),3%,-3%,4%,3%,12%
Cc1cc2c3c(c1)C(C)CC(C)(C)N3C(=O)C2=C(C#N)C#N (stereo unspecified),4%,?,4µM*,-9%,-3%
CC(C)/C=C(/C(=O)c1ccc(Cl)cc1Cl)n1cncn1,2%,2%,35µM*,0%,nt
CN(C)CCNc1nc(-c2ccco2)c2c(c1C#N)CC(C)(C)OC2,4%,0%,-2%,1%,0%
O=C(CCN1CCN(c2ccccc2)CC1)c1ccc(Br)cc1,1%,6%,0%,1%,?
COc1ccc(-c2nc(CSCC(=O)N3CCc4ccccc4C3)c(C)o2)cc1OC,-8%,-14%,32µM*,-6%,-13%
COc1ccc2c(c1)C(=O)/C(=C/C=C/c1ccccc1)CC2,2%,?,45µM*,-8%,-14%
O=[N+]([O-])/C(=C\Nc1ccc(F)cc1F)S(=O)(=O)c1ccccc1,-8%,-5%,10µM*,8%,15%
COc1cc(CN2CCN(CCCc3ccccc3)C(CCO)C2)cc(OC)c1O (stereo unspecified),-15%,?,20µM*,2%,18%
CC1=C(C(=O)Nc2ccc(C)cc2C)C(c2cccs2)NC(=S)N1 (stereo unspecified),1%,4%,0%,-3%,-12%
CCCC(c1nnnn1Cc1ccc(OC)cc1)N1CCC(C(N)=O)CC1 (stereo unspecified),-10%,-13%,-24%,1%,13%
COc1cccc(CC(=O)Nc2cccc3ccccc23)c1,-3%,-8%,-7%,0%,1%
CC1(C)OC(=O)C(=Cc2ccc(-c3ccc(S(N)(=O)=O)cc3)o2)C(=O)O1,22µM*,-8%,2%,-1%,9%
COCCN1C(=S)N[C@@H](c2ccccc2)C(C(=O)OC)=C1C,nt,10%,32µM*,-11%,nt
CCOC(=O)[C@H]1[C@H]2COc3ccc(C)cc3[C@@H]2N2C(=O)CN(Cc3ccc(C)cc3)C(=O)[C@@]12C,1%,nt,-10%,nt,-19%
O=C1CN(c2ccccc2F)C(=O)CN1c1ccccc1F,6%,-2%,3%,-11%,-11%
Cc1ccccc1N1C(=O)/C(=C/c2ccco2)C(=O)NC1=S,nt,?,45µM*,-8%,nt
O=C1C=C(Nc2ccccc2)c2ccccc2C1=O,-9%,?,-14%,-12%,?
Cc1ccc(Nc2c(-c3ccc(C)o3)nc3cnccn23)cc1,-24%,-4%,10µM*,-7%,7.9µM*!
